± gives the standard deviation.
Columns and labels:
[1] = test system: MILI (PIWIL2) piRISC loaded with L1MC piRNA (26 nt); test: pre-steady-state target cleavage rate (min^-1); guide: L1MC piRNA 5'p-UAACUAAAUACUAUGCAAGCUGUAGG; higher = faster piRNA-guided slicing of the target
Procedure, shortened: (§1)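 The method was Cleave-'n-Seq, in which uncleaved targets from a transcribed, DNA-blocked target RNA library were sequenced after exposure to active affinity-purified piRISC carrying one synthetic guide, with or without GTSF1 partner protein. Reactions contained 0.1 nM library, 1 nM piRISC and, where present, 500 nM GTSF1 in HEPES–potassium acetate buffer at 33 °C for 0–8 or 0–960 min. Reads were normalised to depth and to weakly complementary targets, three trials were pooled, and k3 was capped at 0.0001 min^-1. The pre-steady-state cleavage rate came from a burst-and-steady-state fit.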

[2] = test system: EfPiwi piRISC loaded with L1MC piRNA (26 nt); test: pre-steady-state target cleavage rate (min^-1); auxiliary factor: 500 nM Ephydatia muelleri Gtsf1; guide: L1MC piRNA 5'p-UAACUAAAUACUAUGCAAGCUGUAGG; MIWI and MILI are mouse PIWI proteins and EfPiwi is from a freshwater sponge; tags in brackets are library labels; higher = faster piRNA-guided slicing of the target
Procedure, shortened: as §1

[3] = auxiliary factor: 500 nM mouse GTSF1
[4] = auxiliary factor: none (no GTSF1)

UCCUGCUACAGCUAGGAUAGUAUUUAGUUA
pre-steady-state target cleavage rate [1, 3]: 0.259 ± 0.015 | pre-steady-state target cleavage rate [1, 4]: 0.00677 ± 0.0024 | pre-steady-state target cleavage rate [2]: 0.011 ± 0.0037

UCCUGGAUGUGGUUGCAUAGUAUAUAGUUA
pre-steady-state target cleavage rate [1, 3]: 0.158 ± 0.023 | pre-steady-state target cleavage rate [1, 4]: 0.00921 ± 0.0037 | pre-steady-state target cleavage rate [2]: 0.00747 ± 0.0056

UCCUGGUACAGCUGUGCAUAGUAUUUAGUUA
pre-steady-state target cleavage rate [1, 3]: 0.238 ± 0.019 | pre-steady-state target cleavage rate [1, 4]: 0.0118 ± 0.0046 | pre-steady-state target cleavage rate [2]: 0.00903 ± 0.0034

UCCUGGAUGUGCUUCAUAGUAUUUAGUUA
pre-steady-state target cleavage rate [1, 3]: 0.046 ± 0.01 | pre-steady-state target cleavage rate [1, 4]: 0.00455 ± 0.002 | pre-steady-state target cleavage rate [2]: 0.00929 ± 0.0056

UCCUGCACAGCUUGCAUAGUAUUUAGUUA
pre-steady-state target cleavage rate [1, 3]: 0.317 ± 0.018 | pre-steady-state target cleavage rate [1, 4]: 0.00995 ± 0.0028 | pre-steady-state target cleavage rate [2]: 0.0745 ± 0.016

UCCUGGAACAGCUUGCAUAGUAUCUUAGUUA
pre-steady-state target cleavage rate [1, 3]: 0.267 ± 0.022 | pre-steady-state target cleavage rate [1, 4]: 0.00791 ± 0.0019 | pre-steady-state target cleavage rate [2]: 0.0187 ± 0.0064

UCCUCUACAGCUUGCAUAGUAUUUAGUUA
pre-steady-state target cleavage rate [1, 3]: 0.31 ± 0.013 | pre-steady-state target cleavage rate [1, 4]: 0.00953 ± 0.0028 | pre-steady-state target cleavage rate [2]: 0.183 ± 0.045

UCCUGCUACAGGUUGCAAAGUAUUUAGUUA
pre-steady-state target cleavage rate [1, 3]: 0.143 ± 0.013 | pre-steady-state target cleavage rate [1, 4]: 0.00965 ± 0.0025 | pre-steady-state target cleavage rate [2]: 0.0385 ± 0.0096

UCCUGGAUGUCGAUGCAUAGUAUUUAGUUUA
pre-steady-state target cleavage rate [1, 3]: 0.0871 ± 0.014 | pre-steady-state target cleavage rate [1, 4]: 0.0069 ± 0.0031 | pre-steady-state target cleavage rate [2]: 0.00642 ± 0.0029

UCCUGGAUCAGCUUGCAUAGUAUUAUGUUA
pre-steady-state target cleavage rate [1, 3]: 0.122 ± 0.021 | pre-steady-state target cleavage rate [1, 4]: 0.00357 ± 0.0028 | pre-steady-state target cleavage rate [2]: 0.005 ± 0.0024

UCCUGGUACAGCUGGCAUAGUAUUUAGUUA
pre-steady-state target cleavage rate [1, 3]: 0.199 ± 0.022 | pre-steady-state target cleavage rate [1, 4]: 0.0121 ± 0.0031 | pre-steady-state target cleavage rate [2]: 0.0113 ± 0.0038

UCCUGGAUGAGCUAGCAUAGUAUUAAGUUA
pre-steady-state target cleavage rate [1, 3]: 0.226 ± 0.023 | pre-steady-state target cleavage rate [1, 4]: 0.00417 ± 0.0024 | pre-steady-state target cleavage rate [2]: 0.00293 ± 0.0024

UCCUGGAUGAGCUUGCAUAGUAUUUAGUUUA
pre-steady-state target cleavage rate [1, 3]: 0.184 ± 0.02 | pre-steady-state target cleavage rate [1, 4]: 0.0105 ± 0.0031 | pre-steady-state target cleavage rate [2]: 0.0215 ± 0.0067

UCCUGGAUGUCCUUGCAUAGUCUUUAGUUA
pre-steady-state target cleavage rate [1, 3]: 0.0269 ± 0.0075 | pre-steady-state target cleavage rate [1, 4]: 0.00468 ± 0.0022 | pre-steady-state target cleavage rate [2]: 0.00326 ± 0.0014

UCCUGGAUGAGGUUGCAUAGUAAUUAGUUA
pre-steady-state target cleavage rate [1, 3]: 0.117 ± 0.032 | pre-steady-state target cleavage rate [1, 4]: 0.00411 ± 0.0022 | pre-steady-state target cleavage rate [2]: 0.00522 ± 0.003

UCCUGGAUCACCUUGCAUAGUAUUUAGUUA
pre-steady-state target cleavage rate [1, 3]: 0.234 ± 0.023 | pre-steady-state target cleavage rate [1, 4]: 0.00706 ± 0.0023 | pre-steady-state target cleavage rate [2]: 0.018 ± 0.0063

UCCUGGUACAGCUUGCAUAGUAUUUAGUAA
pre-steady-state target cleavage rate [1, 3]: 0.283 ± 0.036 | pre-steady-state target cleavage rate [1, 4]: 0.00667 ± 0.0024 | pre-steady-state target cleavage rate [2]: 0.0108 ± 0.0041

UCCUGGAACAGCUUGCAUAGUACUUUAGUUA
pre-steady-state target cleavage rate [1, 3]: 0.168 ± 0.015 | pre-steady-state target cleavage rate [1, 4]: 0.00486 ± 0.0022 | pre-steady-state target cleavage rate [2]: 0.00922 ± 0.0033

UCCUGCUACAGCUUGCAUAGUACUUAGUUA
pre-steady-state target cleavage rate [1, 3]: 0.233 ± 0.026 | pre-steady-state target cleavage rate [1, 4]: 0.00719 ± 0.0026 | pre-steady-state target cleavage rate [2]: 0.00608 ± 0.0018

— the supplement of paper PMC10338343
